# Test results as given in PubChem BioAssay (EPA / NIEHS).
# “And” between values parts separate entries of the source, which are not always exact repeats. Equal values may be shown once. Where a structure was tested more than once in an assay, its records may differ in their call. The source made the active and inactive calls. The calls were made as follows: active = hit-call score of the fitted dose curve at least 0.9, where 1 is the maximum; inactive = score below 0.9.
# Read-out: Macrophage colony-stimulating factor (MCSF), CSF1 (gene 1435)
# Assay: BSK_LPS_MCSF: BioMAP Diversity Plus: LPS Assay for Macrophage colony-stimulating factor (MCSF) Biomarker Activity (AID 2283083)
# Settings: primary human HUVEC with PBMC; actives raise or lower the signal
# In short: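 Bidirectional fit versus DMSO of ELISA-measured M-CSF in co-cultured human umbilical vein endothelial cells and PBMC, sampled 24 h after dosing.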
row,SMILES,outcome
1,O=C(O)C(F)(OC(F)(F)C(F)(OC(F)(F)C(F)(OC(F)(F)C(F)(F)C(F)(F)F)C(F)(F)F)C(F)(F)F)C(F)(F)F (stereo unspecified),inactive
2,FC(F)(Br)C(F)(F)C(F)(F)C(F)(F)C(F)(F)C(F)(F)Br,inactive
3,O=C(O)C(F)(F)C(F)(F)C(F)F,inactive
4,O=C(O)C(F)(OC(F)(F)C(F)(OC(F)(F)C(F)(F)C(F)(F)F)C(F)(F)F)C(F)(F)F (stereo unspecified),inactive
5,CCCCC(CC)COP(=O)(O)OCC(CC)CCCC (stereo unspecified),inactive
6,C=CC(F)(F)C(F)(F)C(F)(F)C(F)(F)C(F)(F)C(F)(F)C(F)(F)C(F)(F)F,inactive
7,COC(=O)CCC(F)(F)C(F)(F)C(F)(F)C(F)(F)F,inactive
8,C=CC(=O)OCC(F)(F)C(F)(F)C(F)(F)C(F)(F)C(F)(F)C(F)(F)C(F)(F)F,inactive
9,FC(F)(F)C(F)(F)C(F)(F)C(F)(F)C(F)(F)C(F)(F)CC1CO1 (stereo unspecified),inactive
10,FC(F)(F)C(F)(F)C(F)(F)C(F)(F)C(F)(F)C(F)(F)C(F)(F)C(F)(F)CCS,inactive
11,OCC(F)(F)C(F)(F)C(F)(F)C(F)(F)C(F)(F)C(F)F,inactive
12,FC1CC(F)(F)C(F)(F)C1(F)F (stereo unspecified),inactive
13,FC(F)(F)C(F)(F)C(F)(F)CI,inactive
14,NC(=O)C(F)(F)C(F)(F)C(F)(F)C(F)(F)F,inactive
15,C=CC(F)(F)C(F)(F)C(F)(F)C(F)(F)C(F)(F)C(F)(F)C(F)(F)C(F)(F)C=C,inactive
16,OCC(F)(F)C(F)(F)C(F)(F)C(F)F,inactive
17,OCC(F)(F)C(F)(F)C(F)(F)F,inactive
18,OCCCC(F)(F)C(F)(F)C(F)(F)F,inactive
19,O=S(=O)(OCCOC(F)(F)F)C(F)(F)F,inactive

# Read-out: Tissue Factor, F3 (gene 2152)
# Assay: BSK_LPS_TissueFactor: BioMAP Diversity Plus: LPS Assay for Tissue Factor Biomarker Activity (AID 2283084)
# Settings: primary human HUVEC with PBMC; actives raise or lower the signal
# In short: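 Read-out: CD142 ELISA, 24 h. System: LPS-driven human endothelial/PBMC co-culture. Analysis: up- or down-signal fitted against DMSO.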
SMILES,outcome,AC50
O=C(O)C(F)(F)C(F)(F)C(F)(F)C(F)(F)F,inactive,
OCC(F)(F)C(F)(F)C(F)(F)C(F)(F)C(F)(F)C(F)(F)F,inactive,
C=C(C)C(=O)OCCC(F)(F)C(F)(F)C(F)(F)C(F)(F)C(F)(C(F)(F)F)C(F)(F)F,inactive,
O=P(O)(O)OCCC(F)(F)C(F)(F)C(F)(F)C(F)(F)C(F)(F)C(F)(F)F,inactive,
O=S(=O)(OCC(F)F)C(F)(F)F,inactive,
O=C(CC(=O)C(F)(F)C(F)(F)F)C(F)(F)F,inactive,
C=CC(=O)OCC(F)(F)C(F)(F)C(F)(F)C(F)(F)COC(=O)C=C,,36.4 µM (active) and 34.8 µM (active)
CCCCCCCCC(F)(F)C(F)(F)C(F)(F)C(F)(F)C(F)(F)C(F)(F)F,inactive,
N=C(N)C(F)(F)C(F)(F)C(F)(F)C(F)(F)C(F)(F)C(F)(F)C(F)(F)F,inactive,
O=C(O)C(F)(F)C(F)(F)F,inactive,
FC(F)(I)C(F)(F)C(F)(F)C(F)(F)I,inactive,
FC(F)(F)C(F)(F)C(F)(F)C(F)(F)C(F)(F)C(F)(F)C(F)(F)C(F)(F)F,inactive,
FC(F)(F)C(F)(F)C(F)(F)N(C(F)(F)C(F)(F)C(F)(F)F)C(F)(F)C(F)(F)C(F)(F)F,inactive,
FC(F)(F)C(F)(F)CNCC(F)(F)C(F)(F)F,inactive,
FC(F)(F)C(F)(F)C(F)(F)C(F)(F)C(F)(F)C(F)(F)CCS,inactive,
O=C(O)C(F)(F)C(F)(F)C(F)(F)F,inactive,
O=C(O)C(F)(F)C(F)(F)C(F)(F)C(F)(F)C(F)(F)C(F)(F)C(F)(F)C(F)(F)Cl,inactive,
O=C(O)C(F)(OC(F)(F)C(F)(OC(F)(F)C(F)(OC(F)(F)C(F)(F)C(F)(F)F)C(F)(F)F)C(F)(F)F)C(F)(F)F (stereo unspecified),inactive,

SMILES,outcome,AC50
FC(F)(Br)C(F)(F)C(F)(F)C(F)(F)C(F)(F)C(F)(F)Br,inactive,
O=C(O)C(F)(F)C(F)(F)C(F)F,inactive,
O=C(O)C(F)(OC(F)(F)C(F)(OC(F)(F)C(F)(F)C(F)(F)F)C(F)(F)F)C(F)(F)F (stereo unspecified),inactive,
CCCCC(CC)COP(=O)(O)OCC(CC)CCCC (stereo unspecified),inactive,
C=CC(F)(F)C(F)(F)C(F)(F)C(F)(F)C(F)(F)C(F)(F)C(F)(F)C(F)(F)F,inactive,
COC(=O)CCC(F)(F)C(F)(F)C(F)(F)C(F)(F)F,inactive,
C=CC(=O)OCC(F)(F)C(F)(F)C(F)(F)C(F)(F)C(F)(F)C(F)(F)C(F)(F)F,inactive,
FC(F)(F)C(F)(F)C(F)(F)C(F)(F)C(F)(F)C(F)(F)CC1CO1 (stereo unspecified),inactive,
FC(F)(F)C(F)(F)C(F)(F)C(F)(F)C(F)(F)C(F)(F)C(F)(F)C(F)(F)CCS,inactive,1.02 µM (active)
OCC(F)(F)C(F)(F)C(F)(F)C(F)(F)C(F)(F)C(F)F,inactive,
FC1CC(F)(F)C(F)(F)C1(F)F (stereo unspecified),inactive,
FC(F)(F)C(F)(F)C(F)(F)CI,inactive,
NC(=O)C(F)(F)C(F)(F)C(F)(F)C(F)(F)F,inactive,
C=CC(F)(F)C(F)(F)C(F)(F)C(F)(F)C(F)(F)C(F)(F)C(F)(F)C(F)(F)C=C,inactive,
OCC(F)(F)C(F)(F)C(F)(F)C(F)F,inactive,
OCC(F)(F)C(F)(F)C(F)(F)F,inactive,
OCCCC(F)(F)C(F)(F)C(F)(F)F,inactive,
O=S(=O)(OCCOC(F)(F)F)C(F)(F)F,inactive,
